Consider 8 compounds from PubChem BioAssay (NCI).

Some test systems named below: RPMI-8226 leukemia; OVCAR-8 ovarian; OVCAR-5 ovarian; OVCAR-4 ovarian; SK-OV-3 ovarian; IGROV1 ovarian; OVCAR-3 ovarian; HS 578T breast; NCI/ADR-RES ovarian; T-47D breast; BT-549 breast; MDA-MB-435 melanoma; SW-620 colon; MCF7 breast; HCT-116 colon; HCC-2998 colon; KM12 colon.
What all share (test): NCI-60 one-dose screen, 48 h (100 = growth as untreated, 0 = no growth, -100 = all killed)
Conditions in all cases: 10 µM unless noted

The panel holds about 83,000 compounds, 20% with a hit somewhere; the sample as a whole holds those more often.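 Interpretation: 100, growth as untreated; towards 0, rising growth inhibition; 0, no net growth; 0 to -100, cell death. Compounds scoring below 10 were considered active.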 A number with no mark means an inactive call. The source made the active and inactive calls.

For the compound `C=C1C(=O)O[C@H]2[C@H]1CC/C(COC(=O)c1cn(C)c3ccccc13)=C\CC[C@@]1(C)O[C@@H]21`, the growth was -29.5% (active) with RPMI-8226 leukemia; -20.5% (active) in the experiment with OVCAR-8 ovarian; -25.5% (active) in the experiment on OVCAR-5 ovarian; -33.6% (active) with OVCAR-4 ovarian; 63% with SK-OV-3 ovarian; -47.6% (active) with IGROV1 ovarian. The growth in the experiment on OVCAR-3 ovarian was -72.1% (active); in the experiment with HS 578T breast, 12.7%; in the experiment on NCI/ADR-RES ovarian, 3.25% (active); in the experiment with T-47D breast, -56.3% (active); in the experiment on BT-549 breast, -24.4% (active); in the experiment on MDA-MB-435 melanoma, -51.2% (active). The growth was -65.7% (active) with SW-620 colon; -46.1% (active) with MCF7 breast; -77.6% (active) in the experiment with HCT-116 colon; 34.9% with HCC-2998 colon; 31.2% with KM12 colon.

With `COc1cc(C(C)c2ccc3c(ccn3C)c2)cc(OC)c1OC` (stereo unspecified), the growth was 15.8% in the experiment on RPMI-8226 leukemia; 11.5% with OVCAR-8 ovarian; 63.1% with OVCAR-5 ovarian; 37.5% with OVCAR-4 ovarian; 17.7% in the experiment with SK-OV-3 ovarian; 18.8% in the experiment on IGROV1 ovarian. The growth in the experiment on OVCAR-3 ovarian is -16.4% (active); in the experiment with HS 578T breast it was 35.1%; with NCI/ADR-RES ovarian, 13%; in the experiment on T-47D breast it was 57.3%; with BT-549 breast, 12.7%; in the experiment with MDA-MB-435 melanoma, -40.6% (active). Further, the growth is 28% with SW-620 colon; 14.6% with MCF7 breast; 5.43% (active) in the experiment with HCT-116 colon; 23.4% in the experiment on HCC-2998 colon; 10.3% in the experiment with KM12 colon.

Consider `COc1ccc(C(=O)c2cc(F)c(F)c(OC)c2F)cc1OC(=O)CCl`, for which the growth is 37.2% in the experiment on RPMI-8226 leukemia; 51.1% with OVCAR-8 ovarian; 103% with OVCAR-5 ovarian; 81.7% in the experiment with OVCAR-4 ovarian; 45.9% in the experiment with SK-OV-3 ovarian; 43.7% in the experiment on IGROV1 ovarian. The growth is 13.7% in the experiment with OVCAR-3 ovarian; 65.4% in the experiment on HS 578T breast; 14.3% in the experiment on NCI/ADR-RES ovarian; 44.1% with T-47D breast; 36.3% with BT-549 breast; -27.7% (active) with MDA-MB-435 melanoma. For the same compound, the growth is 20.6% in the experiment with SW-620 colon; 19.2% with MCF7 breast; 20.5% in the experiment on HCT-116 colon; 79.5% in the experiment with HCC-2998 colon; 31.1% in the experiment with KM12 colon.

Turning to `Nc1n[nH]c2cccc(C#Cc3cccc(NC(=O)c4cc(N5CCOCC5)cc(C(F)(F)F)c4)c3)c12`, the growth is 40.5% in the experiment on RPMI-8226 leukemia; 45.5% in the experiment with OVCAR-8 ovarian; 42.4% with OVCAR-5 ovarian; 51.5% in the experiment with OVCAR-4 ovarian; 35.1% with SK-OV-3 ovarian; 9.97% (active) in the experiment on IGROV1 ovarian. The growth is 67.3% in the experiment with OVCAR-3 ovarian; 40.5% in the experiment on HS 578T breast; 47% in the experiment on NCI/ADR-RES ovarian; 28.3% with T-47D breast; 63.4% in the experiment with BT-549 breast; 45.8% in the experiment on MDA-MB-435 melanoma. Moreover, the growth is 46.6% in the experiment on SW-620 colon; 46.6% in the experiment with MCF7 breast; 19.4% with HCT-116 colon; 31.3% in the experiment with HCC-2998 colon; 54.5% with KM12 colon.

For `Cc1ccc(C2=N[C@H]3CCC[C@@H]3N(c3ccccc3)C(C(Cl)Cl)=N2)cc1`, the growth in the experiment with RPMI-8226 leukemia is 111%; in the experiment on OVCAR-8 ovarian it was 113%; in the experiment on OVCAR-5 ovarian, 91.3%; in the experiment with OVCAR-4 ovarian it was 96.9%; in the experiment with SK-OV-3 ovarian, 111%; in the experiment with IGROV1 ovarian it was 98.7%. Also, the growth in the experiment with OVCAR-3 ovarian is 103%; in the experiment with HS 578T breast, 100%; with NCI/ADR-RES ovarian it was 97.9%; in the experiment with T-47D breast it was 106%; in the experiment on BT-549 breast it was 106%; in the experiment on MDA-MB-435 melanoma, 103%. Also, the growth was 107% in the experiment on SW-620 colon; 87% in the experiment on MCF7 breast; 97.7% in the experiment on HCT-116 colon; 110% in the experiment with HCC-2998 colon; 100% with KM12 colon.

Take `C=CCn1c(SCC(=O)Nc2ccc(C(=O)/C=C/c3ccc(Cl)cc3)cc2)nnc1-c1cc(OC)c(OC)c(OC)c1`: the growth is 28.7% in the experiment on RPMI-8226 leukemia; 91.6% with OVCAR-8 ovarian; 116% in the experiment on OVCAR-5 ovarian; 87.9% with OVCAR-4 ovarian; 109% with SK-OV-3 ovarian; 99.5% with IGROV1 ovarian. Moreover, the growth in the experiment on OVCAR-3 ovarian was 91.9%; with HS 578T breast, 87.8%; in the experiment with NCI/ADR-RES ovarian, 95.5%; in the experiment with T-47D breast, 78.9%; in the experiment on BT-549 breast, 94%; in the experiment on MDA-MB-435 melanoma it was 93.2%. Besides, the growth in the experiment on SW-620 colon is 98.2%; in the experiment on MCF7 breast it was 41%; in the experiment with HCT-116 colon, 6.42% (active); in the experiment on HCC-2998 colon, 106%; in the experiment on KM12 colon, 93.3%.

With `C=C1C(=O)O[C@H]2[C@H]1CC/C(C=Nc1c(N)cc(C(F)(F)F)cc1Br)=C\CC[C@@]1(C)O[C@@H]21`, the growth was -23.4% (active) in the experiment with RPMI-8226 leukemia; -8.6% (active) in the experiment with OVCAR-8 ovarian; 42.8% with OVCAR-5 ovarian; 55.3% in the experiment with OVCAR-4 ovarian; 83.1% in the experiment on SK-OV-3 ovarian; -9.71% (active) in the experiment with IGROV1 ovarian. Also, the growth is -91.9% (active) with OVCAR-3 ovarian; 6.58% (active) in the experiment with HS 578T breast; 9.14% (active) with NCI/ADR-RES ovarian; -16.3% (active) with T-47D breast; -22.6% (active) in the experiment on BT-549 breast; 4.47% (active) in the experiment with MDA-MB-435 melanoma. Further, the growth in the experiment on SW-620 colon was -63.1% (active); with MCF7 breast it was -2.09% (active); with HCT-116 colon, -80.6% (active); in the experiment with HCC-2998 colon, 34.2%; with KM12 colon, 30%.

`CC(/C=C/c1ccccc1)=N/NC(=O)c1ccncc1`: the growth was 99.9% in the experiment with RPMI-8226 leukemia; 101% with OVCAR-8 ovarian; 114% in the experiment with OVCAR-5 ovarian; 105% in the experiment with OVCAR-4 ovarian; 105% with SK-OV-3 ovarian; 103% in the experiment on IGROV1 ovarian. Besides, the growth is 109% with OVCAR-3 ovarian; 99.6% in the experiment on HS 578T breast; 107% in the experiment with NCI/ADR-RES ovarian; 99% in the experiment on T-47D breast; 105% with BT-549 breast; 106% in the experiment on MDA-MB-435 melanoma. Also, the growth in the experiment on SW-620 colon is 98.7%; in the experiment on MCF7 breast, 93.6%; in the experiment with HCT-116 colon, 92.7%; in the experiment on HCC-2998 colon it was 107%; in the experiment on KM12 colon, 105%.
